Data as given in article PMC12136788.
Substitutions are numbered along the chain they refer to. In all, about 24,000 sequences were measured (“enrichment r”: median about 0.99, highest 2% from about 3.7 on). The entries come from a sample that favours the highest values as a whole.

T1: UNK ZnF1-3 (human, UniProt Q9C0B0 31-174)
T1 sequence: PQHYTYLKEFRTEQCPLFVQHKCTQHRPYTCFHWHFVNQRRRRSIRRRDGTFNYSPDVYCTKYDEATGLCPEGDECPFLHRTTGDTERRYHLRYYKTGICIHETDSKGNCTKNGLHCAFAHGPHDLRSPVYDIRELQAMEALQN

B1: chr16:94664806:94664807:+_ENSMUSG00000040785_ENSMUST00000117648|mus_hu|motif|central (ssRNA)
RNA: GGGAGUUCUACAGUCCGACGAUCAUGAUGACCCUCAAAAUAGGCAGCAGCAUUUUUAUCUGCUCUGUCAUUGGCGGCAAAAGACGGCACCACUGGUACUGAUCUUGGUAGCUGAUAUUCAGGAGAAAGGCUGGCCAAGGGUGUCAACAGAGGAUUGAGCAUCA
B2: chr7:7679991:7679992:-_ENSG00000106399_ENST00000396682|hu_hu|hu_hu_hu_mus_False|1_8 (ssRNA)
RNA: GGGAGUUCUACAGUCCGACGAUCUGGGAUGAAUCUUUUCCAGCUUCCCCACGAAGCACACGGGCCGGUCGAUAUACUGUGGUAACAUGCUGGCGUUGACGCGCGCUUUGGGGAGCUGCAUUAUGUCCACCAUGAUUAUGGUCCCAACAGAGGAUUGAGCAUCA
B3: chr13:100200574:100200575:-_ENSMUSG00000052727_ENSMUST00000064762|mus_hu|motif|central (ssRNA)
RNA: GGGAGUUCUACAGUCCGACGAUCAUAAUCUUCUUCAUCUGGGGACCUGGUUGUUUCCUCAGGCUUUUGAUAGGCAUAGCGGAAGUCACCAGGUGUCUUCCCUCCACUGUCCUUCUCCAGGCCAGGUGUGGACAAAUCUCUAUUCAACAGAGGAUUGAGCAUCA
B4: chr2:48026839:48026840:+_ENSG00000116062_ENST00000540021|hu_hu|hu_hu_hu_mus_False|58_68 (ssRNA)
RNA: GGGAGUUCUACAGUCCGACGAUCAUAGUGAGCCACUAGCGUCCUAAAUCUGGAACAGUGGCGGUCAUCUGAAAACUGACCUAUGAAAAACUUGCCCAGUGAAGUGUCCACAAAGCAAACACCAUACACACGAGUGUGACCAGACAACAGAGGAUUGAGCAUCA
B5: chrX:98862621:98862622:+_ENSMUSG00000034160_ENSMUST00000044475|mus_hu|mus_mus_mus_hu_False|48_68 (ssRNA)
RNA: GGGAGUUCUACAGUCCGACGAUCCUGCAUCUCCUUUAGAGUGUUUCCCAUAUUAGAGUAGGCAUCAGCAAAUGUAGGACUGAUUCGUAUGGCUUCUUUAUAAUGCAUCAGAGCUUCCUGCAGUUUUCCCUGCUGCUGCAGUACCAACAGAGGAUUGAGCAUCA
B6: chr4:109959997:109959998:-_ENSMUSG00000028546_ENSMUST00000106598|mus_hu|FALSE|FALSE (ssRNA)
RNA: GGGAGUUCUACAGUCCGACGAUCUGUUAUAUAUAAUUAAAGAUCCACAAAACACAGUGUGGAUGAUUGUAAAGCAAAUCAAUUAUUUUUGGGGGGGUGGGCGGGGGAGAGAAAGAAAAAAAAGAAAAGGAGCAGUGAGCUGAACAACAGAGGAUUGAGCAUCA
B7: chr4:109959997:109959998:-_ENSMUSG00000028546_ENSMUST00000106598|mus_mus|FALSE|FALSE (ssRNA)
RNA: GGGAGUUCUACAGUCCGACGAUCUAUAUAUAUAUAUUAAAGAUCCACAGACCACAGUGUGGAUGAUUGUAAAGUAAAUCUAUUAUUGGGAGGGGGUGGGGUGGGAAAGAAAGGGGGAAAAAAAAGAGAGGAAGAAAAGGCGCACAACAGAGGAUUGAGCAUCA
B8: chr4:109959997:109959998:-_ENSMUSG00000028546_ENSMUST00000106598|mus_mus|motif|central (ssRNA)
RNA: B7 RNA with U80G, A81G
B9: chr1:205685097:205685098:-_ENSG00000069275_ENST00000367142|hu_hu|motif|central (ssRNA)
RNA: GGGAGUUCUACAGUCCGACGAUCUAUCAAGCCUGACUAUUGAGCACCUGUAUCCAGUUGAGUCACCACCACUGUCCUCCGGUUUGCAUGCAUGAUUUGAGGGGAAGACUAGAGUGUUUUAAAUCAUCAAUAAAAAGUGGAGAACAACAGAGGAUUGAGCAUCA
B10: chr16:49913422:49913423:+_ENSMUSG00000055447_ENSMUST00000084838|mus_mus|motif|central (ssRNA)
RNA: GGGAGUUCUACAGUCCGACGAUCGCUCUCUACGAUUGUAUAAGUGGAGGGCAGACAAUAAAUAAAAAUUGAAUAGAGGCGGUGACAGCAGAAAUCGGGAUUUGGGAGAGAAAAGCGCAUUGUGGGACAAAACAGAUGCGUGGUCAACAGAGGAUUGAGCAUCA
B11: chr1:46159212:46159213:+_ENSG00000159596_ENST00000372025|hu_mus|hu_hu_hu_mus_True|68_98 (ssRNA)
RNA: GGGAGUUCUACAGUCCGACGAUCUCUGAUCCCUCCCAAGAAAGAUAGGAAACCGGCUCCAUAAGCCAUCUGAGUAAAAGCUAGGACGGGGAUAUAAGACUUUGUUAUUACCAUGAGAAGUGGGGGAGCAGUAAAGGGGAUUAACAACAGAGGAUUGAGCAUCA
B12: chr8:27092522:27092523:-_ENSMUSG00000037251_ENSMUST00000061850|mus_mus|FALSE|FALSE (ssRNA)
RNA: GGGAGUUCUACAGUCCGACGAUCAGCGGGGUGGGUUGUUGUUUGCUGUUGGUCGGUGUUUGUGAAGUGGUCGUGGGCGAAGAAGAAACAAGAAGAAAUGAGAUAUCUUGGCAGCAAAGAUCAUUGCUCCAAGGAACUCGACACCAACAGAGGAUUGAGCAUCA
B13: chr12:86641468:86641469:-_ENSMUSG00000034290_ENSMUST00000040992|mus_hu|FALSE|FALSE (ssRNA)
RNA: GGGAGUUCUACAGUCCGACGAUCCAAGACCUCCCACAAUGUUGAUAAGAUUAUCAAACAUUUUGGUCUGGGGAAGAUGAAACAAAAUUAAUUUAGCUGUUUAUAGGAAGGUGGGAUGUGAGACUCAUCAAAGGUAGGAUGUGUCAACAGAGGAUUGAGCAUCA
B14: chr2:238002776:238002777:+_ENSG00000198612_ENST00000392008|hu_hu|FALSE|FALSE (ssRNA)
RNA: GGGAGUUCUACAGUCCGACGAUCGAUUGAAGUAUACGCUUGAGAGACCAGGGCAAAGGCGCGUCUCCUUGUUGCAUCUCUAAGUGCUUCCAUAAUUGGCUGGACCGUCUCAGACCACUGGUGAGCGUUGAUGGUUGUAUAGAUCAACAGAGGAUUGAGCAUCA
B15: chr8:73998637:73998638:+_ENSMUSG00000074247_ENSMUST00000124745|mus_hu|FALSE|FALSE (ssRNA)
RNA: GGGAGUUCUACAGUCCGACGAUCCUUGAUACAGGUUACAGCAUAAAUAAAAACUCAAGGAAAAUAAAUACAUCGGCUCCUAUGAGGUUGGAAGUGGUGUGGACGCAGGGUGUGGAUGGGCCGGCAGGGAGGCGGGCGGGCGGGCAACAGAGGAUUGAGCAUCA
B16: chr16:49913422:49913423:+_ENSMUSG00000055447_ENSMUST00000084838|mus_mus|FALSE|FALSE (ssRNA)
RNA: B10 RNA with G80U, G81A
B17: chr1:46159212:46159213:+_ENSG00000159596_ENST00000372025|hu_mus|hu_hu_hu_mus_True|8_68 (ssRNA)
RNA: B11 RNA with A44C, G130A, U131C, A132G
B18: chr6:36760027:36760028:-_ENSMUSG00000029838_ENSMUST00000101534|mus_hu|FALSE|FALSE (ssRNA)
RNA: GGGAGUUCUACAGUCCGACGAUCGUACCCGGCUCGCUGCAGCUCCUGCUUGGGCCGCUGCUGCUCUCCCCGCCUUCUGGACGGAUGACUCACUGGUCUCUUUCUUCCCCUCUCUCCACUUUGGAUUUUCCUCUGCUCUGGGGCCAACAGAGGAUUGAGCAUCA
B19: chr5:37680062:37680063:+_ENSMUSG00000029121_ENSMUST00000031004|mus_hu|mus_mus_mus_hu_False|8_38 (ssRNA)
RNA: GGGAGUUCUACAGUCCGACGAUCUUUGGGUGUAGCUGGUACCUCGUACACAGGACCGUCAUACAUGCCCCUGGAAACCCCUUGCAAUCCAAAAACCUUGCUUCUGAUUUUGACGCGCUGGUACAGGUGCUCUGGGAACGCCUUCAACAGAGGAUUGAGCAUCA
B20: chr18:54424204:54424205:+_ENSG00000091157_ENST00000357574|hu_mus|FALSE|FALSE (ssRNA)
RNA: GGGAGUUCUACAGUCCGACGAUCCCAGGCGUGGAGACAGGACAUGAAUAAUUUUGCGGUAUCCAUAGUAAGGUUGUAUUCUAGUAGGGUCAGUGGCUUGGACUUGCUGGCCCGGUACUCAGGGUCACUAUCCUCCCUGCUCUGCAACAGAGGAUUGAGCAUCA
B21: 95985174_95988629_161_5pUTR_ENSMUSG00000038486_ENSMUST00000035371|mouse|control|control (ssRNA)
RNA: GGGAGUUCUACAGUCCGACGAUCGGCUAAACUGAGGAUCCAAGAUAUUUCAGGGAGGGCUGCCUAUUUUUCUUCUGAGAGGCUCUGAAGACCUGAGCUUGGUUCCCCGGGUCAGGGAGUCCCCGGGUGAGGGAGGGGGUCCAGCAACAGAGGAUUGAGCAUCA
B22: chr8:35203877:35203878:-_ENSMUSG00000031513_ENSMUST00000033910|mus_hu|motif|central (ssRNA)
RNA: GGGAGUUCUACAGUCCGACGAUCGGAAGGGCACAUCCAAGCAUCAAAAACAUCAGUCCGAUUGCUCCUCCAAAGGACAAACGGAUCAAAGCUUUGAUGCCUGCCAUGGCGGUGACGUCGCUCCUGGCUCCACGACCCGAGGCGCAACAGAGGAUUGAGCAUCA

These binders were tested against T1, UNK ZnF1-3 (assay: nsRBNS (natural sequence RNA bind-n-seq); RBNS binding buffer (assumed for nsRBNS): 25 mM Tris pH 7.5, 150 mM KCl, 3 mM MgCl2, 0.01% Triton X-100, 500 ug/ml BSA, 20 U/ml SUPERase-In, 4 C; UNK is unkempt and MSI1 is Musashi-1; names of the RNAs are library labels; protein concentration not given here; high values mean tight binding).

Binder	binding signal
B1	1.61 enrichment R
B2	0.387 enrichment R
B3	0.378 enrichment R
B4	1.18 enrichment R
B5	1.06 enrichment R
B6	3.98 enrichment R
B7	5.2 enrichment R
B8	5.4 enrichment R
B9	2.19 enrichment R
B10	3.75 enrichment R
B11	1.71 enrichment R
B12	1.76 enrichment R
B13	1.55 enrichment R
B14	0.907 enrichment R
B15	3.01 enrichment R
B16	3.41 enrichment R
B17	1.56 enrichment R
B18	0.683 enrichment R
B19	0.747 enrichment R
B20	0.993 enrichment R
B21	1.92 enrichment R
B22	0.394 enrichment R
